From the supplement of paper PMC11219838
Unmarked numbers belong to inactive results.

What was measured:
[1] = test system: Caenorhabditis elegans dauer (daf-2(e1370)); test: proportion of mobile C. elegans dauer larvae relative to DMSO control (fraction of DMSO control); higher = more viable, less nematicidal, active = 0.63 or less; extreme values may be limits of the assay; conditions: 60 µM; 5 days; temperature: 20 °C
Method in brief: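 Synchronized C. elegans daf-2(e1370) larvae were held at 25 °C for 48 h on MYOB plates with E. coli OP50 to form dauers, and about 20 dauers were added per 96-well well in liquid NGM. Compound was pinned to 60 µM final (0.6% v/v DMSO), and sealed plates were shaken at 200 rpm for 5 days at 20 °C. The proportion of mobile worms was scored under a dissection microscope relative to DMSO controls and averaged over two biological replicates.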

Ditylenchus dipsaci = test: proportion of mobile D. dipsaci (mixed stage) relative to DMSO control (fraction of DMSO control); higher = more viable, less nematicidal, active = 0.86 or less; extreme values may be limits of the assay; conditions: 60 µM; 5 days; temperature: 20 °C
Method in brief: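 Mobility, expressed relative to DMSO controls, is the mean of two biological replicates. The test organisms were D. dipsaci grown on pea plants in Gamborg B-5 agar and extracted into water by filter funnel, with about 20 added per well of a 96-well plate in distilled water. Compound was pinned to 60 µM final (0.6% v/v DMSO), plates were sealed and shaken at 200 rpm for 5 days at 20 °C, and mobile worms were scored under a microscope once 2 µL 1 M NaOH had been added.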

SMILES	proportion of mobile C. elegans dauer larvae [1]	proportion of mobile D. dipsaci (Ditylenchus dipsaci)
COc1ccc(-c2nc(C3CCCCC3)no2)cc1	1	1
CCCCC(=O)Nc1ccccc1-c1nc(-c2ccccn2)no1	1	1
CCOc1ccccc1-c1nc(-c2cccc(C)c2)no1	1	1
Brc1ccc(-c2noc(-c3ccco3)n2)cc1	0 (active)	0.875
Clc1cc(Br)ccc1OCc1nc(-c2ccccc2)no1	1	1
c1ccc(-c2noc(COc3ccc4c(c3)CCCC4)n2)cc1	1	1
O=C(CSc1nnc(-c2ccccc2)o1)c1ccc(Br)cc1	1	1
O=C(CSc1nnc(-c2ccccc2)o1)Nc1ccc2ccccc2c1	1	1
Clc1cc(Cl)c(OCc2nc(-c3ccncc3)no2)cc1Cl	1	1
Clc1ccccc1OCc1nc(-c2cccs2)no1	1	1
Cc1cccc(-c2nnc(SCC(=O)NC(C)c3ccccc3)o2)c1 (stereo unspecified)	1	1
Cc1ncc2c(c1-c1noc(-c3ccccc3)n1)CCC2	0.929	1
Cc1ccc(-c2nnc(SCC(=O)Nc3cc(C)c(C)cc3Br)o2)cc1	1	1
O=C(CSc1nnc(-c2ccco2)o1)Nc1ccc(Br)cn1	1	1
Cc1cnnn1-c1ccc(-c2nc(-c3ccc(Cl)cc3)no2)cc1	1	1
Clc1ccccc1-c1noc(COc2ccc(Br)cc2)n1	1	1
CN(C(=O)CSc1nnc(-c2ccccc2)o1)c1ccccc1	1	1
Cc1ccc(-c2nnc(SCC(=O)NCCc3ccccc3)o2)cc1	1	1
